KCNQ2 block – inhibitors of rat KCNQ2 potassium channel. AID 2156. B-score at 10 µM. O88943. CHO-K1 KCNQ2, FluxOR thallium flux, 20 min; hits give low values. hit rate 1.1% among 310,000;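 active means fluorescence ratio B-score at most minus 3 library SDs, with starting brightness B-score within 2 library SDs, cut at about -5.5 in these data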
KCNQ2 pot – enhances the rat KCNQ2 potassium channel; CHO-K1 KCNQ2, FluxOR thallium flux fluorescence; hits give high values; B-score at 10 µM; hit rate 0.54% among 310,000;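 active means fluorescence ratio B-score at least 3 SD of library B-scores, with initial fluorescence B-score within 3 of them, cut at about 5.3 in these data; same plate scores as AID 2156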;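 further: B-score of peak minus minimum over baseline fluorescence ratio after K+ and Tl+ stimulus; positive B-score means potentiation of KCNQ2 with more thallium influx and brighter signal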
Numbers without * were called inactive; i = inactive; · = no result shown. An excerpt weighted towards active compounds, which were near 1.6% of everything screened.

SMILES | KCNQ2 block | KCNQ2 pot
Cc1ccc(Cl)cc1NC(=O)COC(=O)CC1CC2CCC1C2 (stereo not drawn) | i | ·
Cc1ccc(C(=O)N/C(=C/c2ccc(N(C)C)cc2)C(=O)NCC2CCCO2)cc1 (stereo not drawn) | i | ·
O=C(NCc1ccco1)c1nn2c(C(F)(F)F)cc(-c3cccs3)nc2c1Br | -6.8* | -6.8
CC(=O)N(CCC(Cc1ccccc1)c1ccc2c(c1)OCO2)Cc1ccc(Cl)cc1 (stereo not drawn) | -10* | -10
O=S1(=O)C=C(SCc2cccc(Cl)c2)Nc2ccccc21 | i | ·
CCOc1ccc(C(=O)Nc2ccccc2N2CCN(C(=O)c3ccccc3)CC2)cc1[N+](=O)[O-] | i | 1.4
CNc1nc(SCC(=O)Nc2ccccc2)nc(N2CCOCC2)n1 | i | ·
Cc1ccc(CNC(=O)C2CCN(S(=O)(=O)N3CCC4(CC3)OCCO4)CC2)cc1 | i | ·
CCCn1c2ccccc2c2cnn(CC(=O)N3CCOCC3)c(=O)c21 | i | 3.1
O=S(=O)(NC1c2cccc3cccc(c23)C1Sc1ncccn1)c1ccccc1 (stereo not drawn) | -6.4* | -6.4
CC[C@@H]1CC=C[C@H]2[C@H]1C(=O)N(Cc1ccccc1)[C@H]2c1ccc2ccccc2c1 | -5.7* | -5.7
COc1ccc(C(=O)NNC(=O)C(=O)NC2CCCCC2)cc1 | i | 2.1
COc1ccc2nc(/N=C/c3c(C)[nH]n(-c4ccc(C)cc4)c3=O)sc2c1 | i | 21*
Cc1[nH]c2c(C)cccc2c1CN1CCC(CO)(Cc2ccccc2)CC1 | i | 0.09
O=C(O)Cn1c(=O)c2c3c(sc2n(Cc2ccc(F)cc2)c1=O)CCCC3 | i | ·
CCc1nnc(NC(=O)CCC(=O)N2CCN(Cc3ccc(F)cc3)CC2)s1 | i | 1.3
Cc1ccc(C(=O)c2ccccc2C(=O)Nc2ccccc2)cc1 | i | 1.7
CCN(CC)C(=S)SCC(=O)c1ccc(F)cc1 | i | ·
CN(C)c1nc(SCC(=O)Nc2ccccc2)nc(N2CCOCC2)n1 | i | 6.4*
CCCCC(=O)N(Cc1ccc(-c2ccccc2-c2nn[nH]n2)cc1)[C@H](C(=O)O)C(C)C | i | 0.33
Cc1ccc(F)cc1NCC(=O)Nc1ccc(Cl)cc1F | i | ·
O=C1CC(C(=O)N2CCc3ccccc32)CN1c1ccccc1 (stereo not drawn) | i | 0.29
CC(C)CCNC(=O)c1sc2ccc(S(=O)(=O)N3CCCCC3)cc2c1N | i | ·
Cc1ccc(S(=O)(=O)c2cnc(-c3ccccc3)nc2N2CCCCC2)cc1 | i | 0.59
CCOC(=O)CSc1nc2ccccc2c(=O)n1CC | i | 0.49
SMILES | KCNQ2 block | KCNQ2 pot
COc1ccc(NC(=O)c2ccccc2NC(=O)c2ccccc2)cc1 | i | 0.15
Cc1cccc(NC(=O)c2cccc(S(=O)(=O)NCc3ccccc3)c2)n1 | i | ·
CCCCCCSc1cccc(-c2nc3ccc(Cl)cn3c2NCc2ccccc2)c1 | i | ·
CCOC(=O)C1=C(N)Oc2ccc3ccccc3c2C1c1ccc(O)cc1 (stereo not drawn) | -6.5* | -6.5
Cc1ccc(C(=O)NNC(=O)CCC(=O)NCc2ccccc2)cc1Br | i | 0.02
O=C(CCc1ccccc1)NC(=S)Nc1cc(C(F)(F)F)ccc1N1CCOCC1 | -6.2* | -6.2
c1ccc(-c2onc(-c3ccco3)c2-c2ccc3c(c2)OCO3)cc1 | -5.9* | -5.9
CC1(C)CC(=O)C(C(c2ccc(F)cc2)C2C(=O)CC(C)(C)CC2=O)C(=O)C1 | i | ·
O=C(NC(=S)NCCO)c1sc2ccccc2c1Cl | i | ·
CC(C)/C(=N/Nc1ccccc1[N+](=O)[O-])c1ccccc1 | -6.4* | -6.4
N#C/C(=C\c1cccc(O)c1)C(=O)N1CCCCC1 | i | ·
CCCCNc1c(-c2ccc(SC(C)CC)cc2)nc2ccccn12 (stereo not drawn) | -7.1* | -7.1
Cn1c(=O)c(=O)n(C)c2cc(N3CCCCC3)c(NS(=O)(=O)c3ccc([N+](=O)[O-])cc3)cc21 | i | 0.67
O=C(Nc1cccc(Cl)c1)N(Cc1nc2ccccc2c(=O)[nH]1)Cc1cccs1 | i | 0.18
NC(=O)C1CCN(C2=C(Cl)C(=O)c3ccccc3C2=O)CC1 | -12* | -12
O=c1c2cc(Cl)ccc2[nH]c(=S)n1Cc1cccs1 | i | 5.3*
O=C(Nc1ccc(F)cc1)C(NC1CCCCC1)c1ccccc1 (stereo not drawn) | -6* | -6
O=C(N/N=C/c1ccncc1)c1cccs1 | i | ·
COc1ccc(NC(=O)C2CC(=O)OC23CCOC(C)(C)C3)cc1 (stereo not drawn) | i | ·
CC[C@@H](C(=O)[C@@H](C)[C@@H](O)[C@H](C)CCc1ccc(C)c(O)c1C(=O)O)[C@H]1O[C@](CC)([C@H]2CC[C@](O)(CC)[C@H](C)O2)C[C@@H]1C | i | 27*
O=C(/C=C/c1cccc(Br)c1)N1CCN(c2ccccn2)CC1 | -7.6* | -7.6
CC(C)(C)NC(=O)CN(CCN1CCOCC1)C(=O)CNS(=O)(=O)c1ccccc1 | i | 0.17
Cc1ccc(CNC(=O)CCNS(=O)(=O)c2cccc3nsnc23)cc1 | i | ·
COc1ccc(OC2C(=O)N(Cc3ccc4c(c3)OCO4)C2c2sccc2C)cc1 (stereo not drawn) | i | ·
CCC(C)(C)NC(=O)c1ccccc1Oc1ccccc1 | i | ·
SMILES | KCNQ2 block | KCNQ2 pot
CC1=NN(c2ccc(Cl)c(C(=O)O)c2)C(=O)/C1=C\c1ccc(-c2ccc(C(=O)O)cc2)o1 | i | 1.6
Cc1ccc(C(=O)Nc2cccc3ccccc23)cc1 | i | 0.99
CCOc1ccc(NC(=O)CN(C)C(=O)c2ccccc2-n2cnnn2)cc1OCC | i | 0.52
O=C(Nc1cccc(NC(=O)C2CCCO2)c1)c1ccco1 (stereo not drawn) | i | 0.73
O=C(CSc1nnc(-c2cc3ccccc3cc2O)n1Cc1ccco1)c1ccc(F)cc1 | -5.9* | -5.9
CCN(CC)C(=O)CSc1nc2ccccc2c(=O)n1CC | i | 0.8
CC1=C(C(=O)OCC2CCCO2)C(c2ccc(Cl)c(Cl)c2)NC(=O)N1 (stereo not drawn) | i | 0.99
CC(OC(=O)c1ccc(Cl)nc1)C(=O)N1CCc2ccccc21 (stereo not drawn) | i | 0.06
O=C(COc1ccccc1)NC(=S)N1CCc2ccccc21 | i | 10*
O=C(CN(C1CCCCC1)S(=O)(=O)c1ccccc1)N1CCCC1 | i | ·
CCOc1ccc(C(=O)NC(=S)Nc2ccc(NC(=O)c3ccco3)c(C)c2)cc1[N+](=O)[O-] | i | 0.53
Cc1ccc(-c2cccc(C(=O)NCCc3ccccc3)n2)c2ccccc12 | -6.3* | -6.3
COc1ccccc1C(=O)C1CCCN(C(=O)c2ccccn2)C1 (stereo not drawn) | i | ·
C#CCN(C)Cc1ccccc1 | i | ·
Cc1cccc(/C=N\NC(=O)c2ccc(Cl)cc2)c1O | i | 2.5
O=C(N/C=N/O)C(c1ccccc1)c1ncc(C(F)(F)F)cc1Cl (stereo not drawn) | i | ·
CCOc1ccc(/C=C2\C(=O)c3ccccc3OC2c2ccccc2)cc1 (stereo not drawn) | -6.2* | -6.2
CCN(CC)CCCN(C(=O)c1ccccc1C)c1nc(-c2ccc(OC)cc2)cs1 | i | 0.81
Cc1cc(C)cc(OC(=O)COc2ccccc2C)c1 | i | ·
COC(=O)c1c(-c2c(Cl)cccc2Cl)noc1NC(=O)NN1CCCCC1 | i | ·
CCCCOC1(c2ccccc2)OC(=O)c2ccccc21 (stereo not drawn) | i | ·
